Data: PubChem BioAssay AID1159580 (chemical genetic matrix, 2015)
The whole screen tested about 5,500 compounds, of which about 2,000 (36%) were called active. About 18% were inconclusive and are not listed. No stated cut-off is given here; in the data, active means normalized growth mostly below about 0.91 (no sharp cut-off); inconclusive means no clear call, values can overlap the other calls; inactive means mostly above about 0.92. This is one part of the list.

Assay: chemical genetic growth profiling, strain panel (AID 1159580);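 further: tested at 20 µM; growth read once vehicle control cultures reached saturation at 30 °C; 1 = growth at the plate median or of vehicle wells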
Settings: growth OD

Measured: normalized growth

C[C@]12CCC(=O)C=C1C=CC1C2CC[C@@]2(C)C1CC[C@@]2(O)CCC(=O)O (some centres not stated)
inactive: S. cerevisiae deletion strains, locus YJR075W, strain HOC1, stronger effect = lower value 0.991 | S. cerevisiae deletion strains, locus YKL009W, strain mrt4, stronger effect = lower value 0.962 | S. cerevisiae deletion strains, locus YKL068W, stronger effect = lower value 0.995 | S. cerevisiae deletion strains, locus YKL085W, strain MDH1 (second series), stronger effect = lower value 0.993 | S. cerevisiae deletion strains, locus YKL085W, strain MDH1, stronger effect = lower value 0.993 | S. cerevisiae deletion strains, locus YKL160W, strain elf1, stronger effect = lower value 0.996 | S. cerevisiae deletion strains, locus YKL190W, strain CNB1, stronger effect = lower value 1.01 | S. cerevisiae deletion strains, locus YKR001C, strain vps1, stronger effect = lower value 0.98 | S. cerevisiae deletion strains, locus YKR026C, strain gcn3, stronger effect = lower value 1.03 | S. cerevisiae deletion strains, locus YKR091W, strain srl3, stronger effect = lower value 1.01 | S. cerevisiae deletion strains, locus YLL001W, strain dnm1, stronger effect = lower value 1.01 | S. cerevisiae deletion strains, locus YLL026W, stronger effect = lower value 1 | S. cerevisiae deletion strains, locus YLL041C, strain sdh2, stronger effect = lower value 1.01 | S. cerevisiae deletion strains, locus YLR027C, strain aat2, stronger effect = lower value 1.01 | S. cerevisiae deletion strains, locus YLR039C, strain RIC1, stronger effect = lower value 0.986 | S. cerevisiae deletion strains, locus YLR058C, strain SHM2, stronger effect = lower value 0.994 | S. cerevisiae deletion strains, locus YLR102C, strain apc9, stronger effect = lower value 0.999 | S. cerevisiae deletion strains, locus YLR113W, strain HOG1, stronger effect = lower value 1.06 | S. cerevisiae deletion strains, locus YLR221C, strain rsa3, stronger effect = lower value 1.01 | S. cerevisiae deletion strains, locus YLR258W, strain gsy2, stronger effect = lower value 1.02 | S. cerevisiae deletion strains, locus YLR262C, strain YPT6 (second series), stronger effect = lower value 0.93 | S. cerevisiae deletion strains, locus YLR262C, strain YPT6, stronger effect = lower value 0.983 | S. cerevisiae deletion strains, locus YLR268W, strain sec22, stronger effect = lower value 0.929 | S. cerevisiae deletion strains, locus YLR320W, strain mms22, stronger effect = lower value 1.01 | S. cerevisiae deletion strains, locus YLR330W, strain CHS5, stronger effect = lower value 1.02 | S. cerevisiae deletion strains, locus YLR342W, strain FKS1 (second series), stronger effect = lower value 1.05 | S. cerevisiae deletion strains, locus YLR342W, strain FKS1, stronger effect = lower value 0.995 | S. cerevisiae deletion strains, locus YLR357W, strain rsc2, stronger effect = lower value 1.01 | S. cerevisiae deletion strains, locus YLR370C, strain arc18, stronger effect = lower value 1.02 | S. cerevisiae deletion strains, locus YLR371W, strain rom2, stronger effect = lower value 0.985 | S. cerevisiae deletion strains, locus YLR384C, strain iki3, stronger effect = lower value 1.02 | S. cerevisiae deletion strains, locus YLR418C, strain cdc73, stronger effect = lower value 0.977 | S. cerevisiae deletion strains, locus YML016C, strain PPZ1, stronger effect = lower value 0.99 | S. cerevisiae deletion strains, locus YML032C, strain rad52, stronger effect = lower value 0.978 | S. cerevisiae deletion strains, locus YML120C, strain ndi1, stronger effect = lower value 1.02 | S. cerevisiae deletion strains, locus YML124C, strain tub3, stronger effect = lower value 0.996 | S. cerevisiae deletion strains, locus YMR058W, strain fet3, stronger effect = lower value 1.02 | S. cerevisiae deletion strains, locus YMR078C, strain ctf18, stronger effect = lower value 0.979 | S. cerevisiae deletion strains, locus YMR125W, strain sto1, stronger effect = lower value 1.04 | S. cerevisiae deletion strains, locus YMR129W, stronger effect = lower value 1.03 | S. cerevisiae deletion strains, locus YMR205C, strain PFK2, stronger effect = lower value 1.05 | S. cerevisiae deletion strains, locus YMR223W, strain ubp8, stronger effect = lower value 1.01 | S. cerevisiae deletion strains, locus YMR231W, strain pep5, stronger effect = lower value 1.02 | S. cerevisiae deletion strains, locus YMR263W, strain SAP30, stronger effect = lower value 0.988 | S. cerevisiae deletion strains, locus YMR307W, strain GAS1, stronger effect = lower value 1.01 | S. cerevisiae deletion strains, locus YNL067W, strain RPL9B, stronger effect = lower value 0.969 | S. cerevisiae deletion strains, locus YNL071W, strain lat1, stronger effect = lower value 1.01 | S. cerevisiae deletion strains, locus YNL128W, strain TEP1, stronger effect = lower value 0.995 | S. cerevisiae deletion strains, locus YNL153C, strain GIM3, stronger effect = lower value 0.977 | S. cerevisiae deletion strains, locus YNL183C, strain NPR1, stronger effect = lower value 0.995 | S. cerevisiae deletion strains, locus YNL209W, strain ssb2, stronger effect = lower value 1.02 | S. cerevisiae deletion strains, locus YNL233W, strain BNI4, stronger effect = lower value 0.99 | S. cerevisiae deletion strains, locus YNL248C, strain rpa49, stronger effect = lower value 1.04 | S. cerevisiae deletion strains, locus YNL250W, strain rad50, stronger effect = lower value 0.993 | S. cerevisiae deletion strains, locus YNL271C, strain bni1, stronger effect = lower value 0.986 | S. cerevisiae deletion strains, locus YNL298W, strain CLA4, stronger effect = lower value 0.984 | S. cerevisiae deletion strains, locus YNL307C, strain MCK1, stronger effect = lower value 0.989 | S. cerevisiae deletion strains, locus YNL322C, strain KRE1 (second series), stronger effect = lower value 1.02 | S. cerevisiae deletion strains, locus YNL322C, strain KRE1, stronger effect = lower value 1 | S. cerevisiae deletion strains, locus YNR049C, strain mso1, stronger effect = lower value 1.02 | S. cerevisiae deletion strains, locus YNR052C, strain pop2, stronger effect = lower value 0.996 | S. cerevisiae deletion strains, locus YOL006C, strain TOP1, stronger effect = lower value 0.951 | S. cerevisiae deletion strains, locus YOL012C, strain htz1 1.54 | S. cerevisiae deletion strains, locus YOL147C, strain pex11, stronger effect = lower value 0.989 | S. cerevisiae deletion strains, locus YOR001W, strain rrp6, stronger effect = lower value 1 | S. cerevisiae deletion strains, locus YOR061W, strain CKA2, stronger effect = lower value 0.995 | S. cerevisiae deletion strains, locus YOR069W, strain VPS5, stronger effect = lower value 0.985 | S. cerevisiae deletion strains, locus YOR070C, strain gyp1, stronger effect = lower value 1.03 | S. cerevisiae deletion strains, locus YOR080W, strain dia2, stronger effect = lower value 1.02 | S. cerevisiae deletion strains, locus YOR083W, strain WHI5, stronger effect = lower value 0.965 | S. cerevisiae deletion strains, locus YOR106W, strain vam3, stronger effect = lower value 1.01 | S. cerevisiae deletion strains, locus YOR136W, strain idh2, stronger effect = lower value 0.987 | S. cerevisiae deletion strains, locus YOR144C, strain elg1, stronger effect = lower value 0.994 | S. cerevisiae deletion strains, locus YOR184W, strain ser1, stronger effect = lower value 0.977 | S. cerevisiae deletion strains, locus YOR231W, strain MKK1, stronger effect = lower value 1.05 | S. cerevisiae deletion strains, locus YOR265W, strain rbl2, stronger effect = lower value 1.02 | S. cerevisiae deletion strains, locus YOR270C, strain vph1, stronger effect = lower value 1.05 | S. cerevisiae deletion strains, locus YOR290C, strain snf2, stronger effect = lower value 1.02 | S. cerevisiae deletion strains, locus YOR316C, strain cot1, stronger effect = lower value 0.995 | S. cerevisiae deletion strains, locus YPL051W, strain arl3, stronger effect = lower value 1 | S. cerevisiae deletion strains, locus YPL055C, strain LGE1, stronger effect = lower value 1.02 | S. cerevisiae deletion strains, locus YPL078C, strain atp4, stronger effect = lower value 1.01 | S. cerevisiae deletion strains, locus YPL106C, strain sse1, stronger effect = lower value 1.01 | S. cerevisiae deletion strains, locus YPL240C, strain hsp82, stronger effect = lower value 1.02 | S. cerevisiae deletion strains, locus YPL241C, strain CIN2, stronger effect = lower value 1 | S. cerevisiae deletion strains, locus YPL256C, strain CLN2, stronger effect = lower value 1.1 | S. cerevisiae deletion strains, locus YPR119W, strain clb2, stronger effect = lower value 0.994 | S. cerevisiae deletion strains, locus YPR141C, strain kar3, stronger effect = lower value 0.982 | S. cerevisiae deletion strains, locus YPR163C, strain tif3, stronger effect = lower value 0.991 | S. cerevisiae deletion strains, locus YPR167C, strain met16, stronger effect = lower value 0.995 | S. cerevisiae deletion strains, strain wtn01, stronger effect = lower value 0.953 | S. cerevisiae strains, strain wild type, stronger effect = lower value 1
